Our source for the Percent Effect values is ChEMBL document CHEMBL3988442, “University of Dundee, Small-Polar-MMV Screening Library” (2021).

The structures appear in SMILES notation.

Sequence of Chromo domain-containing protein 1 (Saccharomyces cerevisiae (strain ATCC 204508 / S288c) (Baker's yeast)) (P32657 whole entry, the tested form may be a part): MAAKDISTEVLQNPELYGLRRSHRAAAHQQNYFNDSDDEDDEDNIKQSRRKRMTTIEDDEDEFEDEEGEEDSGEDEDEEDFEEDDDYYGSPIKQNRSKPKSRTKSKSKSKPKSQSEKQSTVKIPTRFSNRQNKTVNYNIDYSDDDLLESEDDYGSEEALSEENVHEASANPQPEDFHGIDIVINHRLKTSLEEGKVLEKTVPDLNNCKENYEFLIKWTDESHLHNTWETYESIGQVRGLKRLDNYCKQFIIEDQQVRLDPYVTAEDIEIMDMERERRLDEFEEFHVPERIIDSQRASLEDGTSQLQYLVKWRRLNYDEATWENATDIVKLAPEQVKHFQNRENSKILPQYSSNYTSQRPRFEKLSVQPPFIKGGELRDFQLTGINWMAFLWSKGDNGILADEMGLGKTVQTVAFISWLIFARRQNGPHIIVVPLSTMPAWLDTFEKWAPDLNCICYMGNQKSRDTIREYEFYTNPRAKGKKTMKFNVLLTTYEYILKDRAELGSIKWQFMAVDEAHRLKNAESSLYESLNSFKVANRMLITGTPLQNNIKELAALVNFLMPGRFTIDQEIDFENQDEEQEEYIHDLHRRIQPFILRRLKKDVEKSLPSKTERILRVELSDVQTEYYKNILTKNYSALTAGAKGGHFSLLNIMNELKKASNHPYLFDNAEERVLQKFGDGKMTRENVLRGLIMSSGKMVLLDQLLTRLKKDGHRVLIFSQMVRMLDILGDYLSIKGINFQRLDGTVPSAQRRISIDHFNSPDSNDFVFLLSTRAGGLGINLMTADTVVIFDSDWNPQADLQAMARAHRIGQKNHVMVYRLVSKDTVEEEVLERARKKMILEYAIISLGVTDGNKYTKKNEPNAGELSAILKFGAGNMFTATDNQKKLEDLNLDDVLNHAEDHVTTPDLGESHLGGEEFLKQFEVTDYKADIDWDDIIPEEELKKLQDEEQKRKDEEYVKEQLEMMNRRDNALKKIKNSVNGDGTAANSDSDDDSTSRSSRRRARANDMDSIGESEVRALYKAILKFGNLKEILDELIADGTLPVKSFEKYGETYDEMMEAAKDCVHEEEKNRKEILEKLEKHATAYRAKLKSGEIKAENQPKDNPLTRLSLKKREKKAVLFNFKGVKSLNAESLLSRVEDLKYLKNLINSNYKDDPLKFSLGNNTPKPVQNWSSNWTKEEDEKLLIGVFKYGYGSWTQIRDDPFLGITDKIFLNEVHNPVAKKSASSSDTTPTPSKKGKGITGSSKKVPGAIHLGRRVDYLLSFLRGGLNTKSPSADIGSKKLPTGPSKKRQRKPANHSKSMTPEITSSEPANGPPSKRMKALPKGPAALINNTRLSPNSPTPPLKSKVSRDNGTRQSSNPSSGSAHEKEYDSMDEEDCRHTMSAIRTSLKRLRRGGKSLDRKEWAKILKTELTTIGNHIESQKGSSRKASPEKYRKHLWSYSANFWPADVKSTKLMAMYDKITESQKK

One assay deals with T1, Tyrosyl-tRNA synthetase, putative (Trypanosoma cruzi (strain CL Brener)) (UniProt Q4DSP6).
T1 sequence (whole entry): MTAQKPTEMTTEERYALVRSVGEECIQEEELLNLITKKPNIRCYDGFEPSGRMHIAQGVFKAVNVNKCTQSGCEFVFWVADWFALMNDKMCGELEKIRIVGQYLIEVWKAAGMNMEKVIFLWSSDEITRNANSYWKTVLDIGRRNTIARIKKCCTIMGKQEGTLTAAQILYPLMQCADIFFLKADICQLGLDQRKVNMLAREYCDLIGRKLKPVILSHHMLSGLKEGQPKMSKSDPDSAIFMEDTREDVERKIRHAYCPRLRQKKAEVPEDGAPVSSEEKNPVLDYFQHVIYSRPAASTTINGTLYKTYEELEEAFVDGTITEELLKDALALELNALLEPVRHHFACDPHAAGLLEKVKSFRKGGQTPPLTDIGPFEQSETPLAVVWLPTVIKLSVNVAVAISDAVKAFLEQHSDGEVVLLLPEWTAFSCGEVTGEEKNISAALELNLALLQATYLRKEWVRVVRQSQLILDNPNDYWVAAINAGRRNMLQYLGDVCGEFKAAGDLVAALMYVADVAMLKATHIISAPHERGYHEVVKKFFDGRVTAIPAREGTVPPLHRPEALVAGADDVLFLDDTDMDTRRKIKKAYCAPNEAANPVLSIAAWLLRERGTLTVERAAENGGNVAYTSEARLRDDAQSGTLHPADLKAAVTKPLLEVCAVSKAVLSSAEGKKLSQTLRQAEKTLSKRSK
The assay is described as follows: Trypanosoma cruzi tyrosyl tRNA synthetase (TcYRS) SOP. The format is functional. Also noted: scale not given: direction of the effect not stated beside the values. The conditions noted are these: 30 µM.
Regarding `Cc1cccc(CN2C(=O)CCC23CCN(Cc2cccn2C)CC3)n1`, the Percent Effect came out at 22.5%.
`CN(C(=O)CN1CCOC(Cn2cccn2)C1)c1nccs1` (stereo not drawn): the Percent Effect was 21.2%.
With `c1cc(-c2nc(CN3CCn4c(nnc4C4CC4)C3)cs2)cs1`, the Percent Effect is 8.43%.
Turning to `CS(=O)(=O)NCC1CCCN(C(=O)COCC(F)(F)F)C1` (stereo not drawn), the Percent Effect was 22.9%.
Consider `COc1ccc(-c2nc(CN3CCc4c(ncn4C)C3)cs2)cc1`, for which the Percent Effect came out at 22.9%.
Still for that read-out and setting: the same measure for `Cc1cccc(CN2CCC3(CCN(c4ccccn4)C3)C2=O)c1` (stereo not drawn): 12.5%.
Take `CCCC(C)C(=O)N1CCC(n2cccc2C(=O)OC)CC1` (stereo not drawn): the Percent Effect came to 9.41%.
On the same count and under the same terms, the same measure for `O=C(NCC1CCOC1)Nc1ccc(OCC(F)(F)F)nc1` (stereo not drawn): 8.43%.
Same read-out and setting: with `Cc1ncc(-c2ccnc(N3CCN(C)CC3)n2)c(-c2cccnc2)n1` the figure was -2.56%; with `Cc1cc(OCC(=O)N2CCCC(c3noc(C)n3)C2)no1` (stereo not drawn), 2.56%.
Regarding `COc1ccc(OCCN(C)C(=O)NC(C)c2nncn2C)cc1` (stereo not drawn), the Percent Effect was 12.8%.
On the same count and under the same terms, with `CCc1ccsc1C(=O)N1CCN(C(=O)CC(F)(F)F)CC1` the figure was 23.5%; with `CC(C(=O)N1CCCC1)N1CCC(c2nccn2Cc2cscn2)CC1` (stereo not drawn), 12.2%; with `CCC(=O)N1CCC(O)(c2ncc(OC)nc2OC)CC1`, 7.5%.
For `O=C(c1cc(Cl)c2c(c1)OCCO2)N1CCCC(n2cncn2)C1` (stereo not drawn), the Percent Effect is 0%.
Still for that read-out and setting: the same measure for `CN(C)CC1CN(Cc2nnc(-c3ccccc3Cl)o2)CCO1` (stereo not drawn): 0%; for `Cc1ccc(OCC(O)CN2CCC(Cn3cccn3)CC2)cc1` (stereo not drawn): 23.5%; for `COCCN1CCCN(C(=O)NC(C)Cn2ccnc2)CC1` (stereo not drawn): 18.8%.
Turning to `CCc1nc(C2CCCN2C(=O)c2ccoc2C)no1` (stereo not drawn), the Percent Effect is -18.1%.
As to `COc1cc(CNCc2ccc(NC(=O)NC(C)C)cc2)cc(OC)c1`, the Percent Effect worked out at 30.6%.
As for `Cc1cc(NC(=O)N(CC2CCOC2)C2CC2)no1` (stereo not drawn), the Percent Effect was 12.8%.
For the compound `COc1ccc(F)cc1C(=O)N(C)Cc1cc(C)on1`, the Percent Effect came out at 13.2%.
Same read-out and setting: the same measure for `CN(C)C(=O)N1C[C@H]2CCC[C@@]2(COc2ccccn2)C1`: 5.13%; for `COc1ncc(C2CC(=O)NCc3nc4ccccn4c32)cn1` (stereo not drawn): 14.6%; for `Cn1nc2c(cc1=O)CN(Cc1nc(C(C)(C)C)no1)CC2`: 2.56%.
Take `Fc1cnc(N2CCOCC3(CCCN(c4nncs4)C3)C2)nc1` (stereo not drawn): the Percent Effect worked out at 7.69%.
Still for that read-out and setting: with `CN1CCCn2c(nc(CNC(=O)c3ccsc3)cc2=O)C1` the figure was 5.13%.
Same read-out and setting: with `Cc1ccc(-c2nc(CN3CCn4c(nnc4C4CC4)C3)co2)cc1` the figure was 12.8%; with `O=c1cc(Cn2cncn2)nc2n1CCCN(CC1CC1)C2`, 5.13%; with `CC(c1nc(C2CC2)no1)N1CCN(Cc2ccsc2)CC1` (stereo not drawn), 8.43%.
Same read-out and setting: with `O=c1c2ccccc2nc2n1C(CSc1ccc(Cl)cc1Cl)CN2` (stereo not drawn) the figure was 10%.
Turning to `CCc1cc(O)nc(C2CCCN2C(=O)c2cc(C)no2)n1` (stereo not drawn), the Percent Effect was found to be 5%.
Regarding `CN(C)C(=O)CCC(=O)NCc1cccnc1-n1cnc2ccccc21`, the Percent Effect was -2.44%.
On to `CCc1nccn1C1CCCN(C(=O)Cc2ccc(OC)c(F)c2)C1` (stereo not drawn), for which the Percent Effect is 10.3%.
Still for that read-out and setting: with `CC(=O)N1C[C@@H](c2ccsc2)[C@@H]2CN(Cc3ccccc3)CC[C@@H]21` the figure was 7.5%; with `CN(C)CC1CN(Cc2coc(-c3ccccc3Cl)n2)CCO1` (stereo not drawn), 5.13%.
On to `CCNC(=O)[C@@H]1C[C@@H](NC(=O)Cc2ccncc2)CN1Cc1ccsc1`, for which the Percent Effect is 2.44%.
With `CC(C)(C)C(O)CN1CCN(C(=O)c2cccc3[nH]ncc23)CC1` (stereo not drawn), the Percent Effect was found to be 22.9%.
On the same count and under the same terms, the same measure for `CC(C)c1cc(N2CCN(c3ccc(O)cc3)CC2)n2nccc2n1`: 34.1%.

A further assay addresses Chromo domain-containing protein 1 (Saccharomyces cerevisiae (strain ATCC 204508 / S288c) (Baker's yeast)) (UniProt P32657). The assay is described as follows: ScCHD-1 Enzyme Inhibition Assay. The format is functional. Also noted: scale not given: in the data most compounds retested in dose-response had high values. Particulars: 30 µM.
`Cc1cccc(CN2C(=O)CCC23CCN(Cc2cccn2C)CC3)n1`: the Percent Effect is -11.1%.
As to `CN(C(=O)CN1CCOC(Cn2cccn2)C1)c1nccs1` (stereo not drawn), the Percent Effect is -15%.
Take `c1cc(-c2nc(CN3CCn4c(nnc4C4CC4)C3)cs2)cs1`: the Percent Effect came out at 5.73%.
On the same count and under the same terms, the same measure for `CS(=O)(=O)NCC1CCCN(C(=O)COCC(F)(F)F)C1` (stereo not drawn): -7.07%; for `COc1ccc(-c2nc(CN3CCc4c(ncn4C)C3)cs2)cc1`: 4.88%; for `Cc1cccc(CN2CCC3(CCN(c4ccccn4)C3)C2=O)c1` (stereo not drawn): -5.26%.
On the same count and under the same terms, with `CCCC(C)C(=O)N1CCC(n2cccc2C(=O)OC)CC1` (stereo not drawn) the figure was 6.48%.
On to `O=C(NCC1CCOC1)Nc1ccc(OCC(F)(F)F)nc1` (stereo not drawn), for which the Percent Effect is -2.87%.
The same measure, in the same setting: the same measure for `Cc1ncc(-c2ccnc(N3CCN(C)CC3)n2)c(-c2cccnc2)n1`: -12.5%; for `Cc1cc(OCC(=O)N2CCCC(c3noc(C)n3)C2)no1` (stereo not drawn): -9.02%; for `COc1ccc(OCCN(C)C(=O)NC(C)c2nncn2C)cc1` (stereo not drawn): -6.11%.
On to `CCc1ccsc1C(=O)N1CCN(C(=O)CC(F)(F)F)CC1`, for which the Percent Effect was -4.02%.
Still for that read-out and setting: with `CC(C(=O)N1CCCC1)N1CCC(c2nccn2Cc2cscn2)CC1` (stereo not drawn) the figure was -3.89%.
Still for that read-out and setting: the same measure for `CCC(=O)N1CCC(O)(c2ncc(OC)nc2OC)CC1`: -17.1%; for `O=C(c1cc(Cl)c2c(c1)OCCO2)N1CCCC(n2cncn2)C1` (stereo not drawn): 2.59%.
Still for that read-out and setting: with `CN(C)CC1CN(Cc2nnc(-c3ccccc3Cl)o2)CCO1` (stereo not drawn) the figure was -11.7%.
Turning to `Cc1ccc(OCC(O)CN2CCC(Cn3cccn3)CC2)cc1` (stereo not drawn), the Percent Effect is -5.78%.
With `COCCN1CCCN(C(=O)NC(C)Cn2ccnc2)CC1` (stereo not drawn), the Percent Effect was -5.5%.
In the case of `CCc1nc(C2CCCN2C(=O)c2ccoc2C)no1` (stereo not drawn), the Percent Effect turned out to be 0.101%.
Same read-out and setting: with `COc1cc(CNCc2ccc(NC(=O)NC(C)C)cc2)cc(OC)c1` the figure was -10.7%; with `Cc1cc(NC(=O)N(CC2CCOC2)C2CC2)no1` (stereo not drawn), -7.01%; with `COc1ccc(F)cc1C(=O)N(C)Cc1cc(C)on1`, -1.49%.
The same measure, in the same setting: with `CN(C)C(=O)N1C[C@H]2CCC[C@@]2(COc2ccccn2)C1` the figure was -2.37%; with `COc1ncc(C2CC(=O)NCc3nc4ccccn4c32)cn1` (stereo not drawn), -1.5%.
Same read-out and setting: the same measure for `Cn1nc2c(cc1=O)CN(Cc1nc(C(C)(C)C)no1)CC2`: -14.7%; for `Fc1cnc(N2CCOCC3(CCCN(c4nncs4)C3)C2)nc1` (stereo not drawn): 0.128%; for `CN1CCCn2c(nc(CNC(=O)c3ccsc3)cc2=O)C1`: -0.931%.
On to `Cc1ccc(-c2nc(CN3CCn4c(nnc4C4CC4)C3)co2)cc1`, for which the Percent Effect is -6.77%.
`O=c1cc(Cn2cncn2)nc2n1CCCN(CC1CC1)C2`: the Percent Effect was -4.01%.
For the compound `CC(c1nc(C2CC2)no1)N1CCN(Cc2ccsc2)CC1` (stereo not drawn), the Percent Effect is -5.15%.
For `O=c1c2ccccc2nc2n1C(CSc1ccc(Cl)cc1Cl)CN2` (stereo not drawn), the Percent Effect was -2.41%.
Take `CCc1cc(O)nc(C2CCCN2C(=O)c2cc(C)no2)n1` (stereo not drawn): the Percent Effect is -14.2%.
The same measure, in the same setting: the same measure for `CN(C)C(=O)CCC(=O)NCc1cccnc1-n1cnc2ccccc21`: 0.948%.
Consider `CCc1nccn1C1CCCN(C(=O)Cc2ccc(OC)c(F)c2)C1` (stereo not drawn), for which the Percent Effect was -9.19%.
Consider `CC(=O)N1C[C@@H](c2ccsc2)[C@@H]2CN(Cc3ccccc3)CC[C@@H]21`, for which the Percent Effect is -25.4%.
Still for that read-out and setting: the same measure for `CN(C)CC1CN(Cc2coc(-c3ccccc3Cl)n2)CCO1` (stereo not drawn): -10.4%.
As for `CCNC(=O)[C@@H]1C[C@@H](NC(=O)Cc2ccncc2)CN1Cc1ccsc1`, the Percent Effect worked out at 5.29%.
Same read-out and setting: the same measure for `CC(C)(C)C(O)CN1CCN(C(=O)c2cccc3[nH]ncc23)CC1` (stereo not drawn): 22.1%.
On the same count and under the same terms, with `CC(C)c1cc(N2CCN(c3ccc(O)cc3)CC2)n2nccc2n1` the figure was -3.77%.
